Among the test systems are HCT-15 colon; HT29 colon; SNB-75 CNS; U251 CNS; PC-3 prostate; SK-MEL-5 melanoma; UACC-62 melanoma; LOX IMVI melanoma; SK-MEL-28 melanoma; SK-MEL-2 melanoma; EKVX NSCLC; SN12C renal; UO-31 renal; TK-10 renal; ACHN renal; CAKI-1 renal; A498 renal; CCRF-CEM leukemia; MOLT-4 leukemia; SNB-19 CNS.
Common to all, as to assay: NCI-60 one-dose screen, 48 h (100 = growth as untreated, 0 = no growth, -100 = all killed)
Settings in all cases: 10 µM

Our source for the growth values is PubChem BioAssay (NCI).

About 83,000 compounds went through this panel and 20% of them were active in at least one assay; those are over-represented in the sample as a whole.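 How to read the values: 0–100, growth inhibition (40 = 60% inhibited); 0, no net growth; -100 to 0, cell death (-40 = 40% of starting cells died; -100 = all dead).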 A number with no mark means an inactive call. The source made the active and inactive calls. The calls were made as follows: active = growth percent below 10; inactive = the rest.

For `C=CCNCCCN1C(=O)c2ccc3c4c(ccc(c24)C1=O)C(=O)N(CCCNCC=C)C3=O`, the growth in the test on HCT-15 colon was -72.4% (active); in the test with HT29 colon, -17.1% (active); in the test with SNB-75 CNS it was -98.2% (active); in the test with U251 CNS it was -73.9% (active); in the test on PC-3 prostate it was -15.5% (active); in the test with SK-MEL-5 melanoma, -99.3% (active). Besides, the growth is -80.4% (active) in the test on UACC-62 melanoma; -77.5% (active) in the test with LOX IMVI melanoma; -76.3% (active) in the test with SK-MEL-28 melanoma; -35.6% (active) in the test with SK-MEL-2 melanoma; -78.7% (active) in the test on EKVX NSCLC; -77.7% (active) with SN12C renal. The growth in the test with UO-31 renal was -44.3% (active); with TK-10 renal it was -3.01% (active); with ACHN renal, -9.77% (active); with CAKI-1 renal, -42.8% (active); in the test on A498 renal, -71% (active); with CCRF-CEM leukemia, 4.96% (active). The growth in the test on MOLT-4 leukemia was -3.33% (active).

For `O=C1/C(=C/c2cccs2)CCC/C1=C\c1cccs1`, the growth with HCT-15 colon was 78.9%; with HT29 colon, 73.9%; in the test with SNB-75 CNS it was 110%; in the test on U251 CNS, 83.8%; with PC-3 prostate it was 89.6%; with SK-MEL-5 melanoma it was 83%. Moreover, the growth with UACC-62 melanoma is 77%; in the test with LOX IMVI melanoma, 92.4%; in the test with SK-MEL-28 melanoma, 102%; in the test on SK-MEL-2 melanoma it was 95.8%; with EKVX NSCLC it was 74%; with SN12C renal, 103%. The growth was 75.9% with UO-31 renal; 78.2% in the test with TK-10 renal; 101% in the test with ACHN renal; 87.4% with CAKI-1 renal; 80.9% with CCRF-CEM leukemia.

Take `CC(C)(C)CC(C)(C)c1ccc(O)c(Cc2ccc(Cl)cc2Cl)c1`: the growth with HCT-15 colon is -78.7% (active); with HT29 colon, -92.4% (active); with SNB-19 CNS it was -82.9% (active); in the test on U251 CNS, -95.3% (active); in the test with PC-3 prostate, -65.2% (active); with SK-MEL-5 melanoma, -95.1% (active). Further, the growth with UACC-62 melanoma was -87.9% (active); in the test with LOX IMVI melanoma it was -95.4% (active); with SK-MEL-28 melanoma, -84.9% (active); in the test with SK-MEL-2 melanoma, -76.9% (active); in the test with EKVX NSCLC, -77.1% (active); with UO-31 renal, -98.7% (active). Besides, the growth is -92.7% (active) in the test on TK-10 renal; -83.3% (active) in the test on CAKI-1 renal; -94% (active) in the test with A498 renal; -37.4% (active) in the test on CCRF-CEM leukemia; -62.7% (active) in the test on MOLT-4 leukemia.

`COc1ccc(-c2nc(-c3nc4ccc(OC)cc4[nH]3)c3ccccn23)cc1`: the growth was 59.7% in the test with HCT-15 colon; 58.6% in the test on HT29 colon; 61.6% in the test on U251 CNS; 35% with PC-3 prostate; 59% with SK-MEL-5 melanoma; 79% in the test with UACC-62 melanoma. For the same compound, the growth was 71.1% in the test on LOX IMVI melanoma; 98.1% with SK-MEL-28 melanoma; 71.3% in the test on SK-MEL-2 melanoma; 71.4% in the test on SN12C renal; 25.5% in the test with UO-31 renal; 79.3% with TK-10 renal. Further, the growth with ACHN renal is 64.2%; in the test with CAKI-1 renal, 64%; in the test on A498 renal, 55.5%; in the test with CCRF-CEM leukemia, 33.8%; in the test on MOLT-4 leukemia, 45.5%.

For the compound `CCOC(=O)Nc1ccc2c(c1)C(=O)N(CC)c1ccccc1O2`, the growth in the test on HCT-15 colon is 14.4%; with HT29 colon, -3.19% (active); with SNB-19 CNS it was 31.7%; in the test on U251 CNS it was 18.7%; in the test on PC-3 prostate, 33.8%; in the test with SK-MEL-5 melanoma, -28% (active). Also, the growth is 21.5% with UACC-62 melanoma; 15.1% with LOX IMVI melanoma; 63.4% in the test on SK-MEL-28 melanoma; 14.6% in the test with SK-MEL-2 melanoma; 32.8% in the test with EKVX NSCLC; 53.7% in the test on UO-31 renal. Also, the growth with TK-10 renal was 74.8%; in the test with ACHN renal, 35.6%; in the test with CAKI-1 renal, 31.1%; in the test on A498 renal it was -4.82% (active); in the test on CCRF-CEM leukemia, 13.5%; with MOLT-4 leukemia it was 14.5%.

For `CCOC(=O)c1c(O)c2cc(-c3ccccc3)nc(OCC)c2c(=O)n1C`, the growth with HCT-15 colon was 82.7%; in the test with HT29 colon, 107%; in the test on SNB-19 CNS, 91.5%; in the test with U251 CNS, 97.3%; in the test on PC-3 prostate, 14.3%; in the test on SK-MEL-5 melanoma, 86.7%. The growth is 99.9% in the test on UACC-62 melanoma; 98.7% in the test with LOX IMVI melanoma; 84.8% with SK-MEL-28 melanoma; 87.9% with SK-MEL-2 melanoma; 96% in the test with EKVX NSCLC; 98.7% in the test on SN12C renal. The growth in the test with UO-31 renal was 79.6%; in the test with ACHN renal it was 98.3%; in the test on CAKI-1 renal, 97.3%; in the test with A498 renal it was 90.3%; in the test with CCRF-CEM leukemia it was 56%; in the test with MOLT-4 leukemia, 107%.

Take `C=CCn1c(C)nc2cc(Nc3nc(Nc4ccc5nc(C)n(CC=C)c5c4)c4ccccc4n3)ccc21`: the growth in the test with HCT-15 colon is -76.2% (active); in the test on HT29 colon, -69.4% (active); in the test on SNB-19 CNS it was -66.1% (active); in the test on PC-3 prostate it was -91.7% (active); in the test on SK-MEL-5 melanoma, -95.2% (active); with UACC-62 melanoma, -83.3% (active). In addition, the growth in the test on LOX IMVI melanoma was -83.3% (active); with SK-MEL-28 melanoma, -88% (active); in the test with SK-MEL-2 melanoma, -84.1% (active); in the test with SN12C renal, -69.6% (active); with UO-31 renal, -94.4% (active); in the test with TK-10 renal, -97.2% (active). The growth with ACHN renal was -97.4% (active); in the test with CAKI-1 renal, -86.4% (active); in the test with A498 renal it was -100% (active); with CCRF-CEM leukemia, -11.3% (active); in the test on MOLT-4 leukemia, -26.8% (active).

On to `Nc1c(C(=O)Nc2ccccc2F)sc2nc3c(cc12)C(=O)CCC3`, for which the growth with HCT-15 colon is 40.2%; with HT29 colon, 12.2%; in the test on SNB-19 CNS it was 41.1%; in the test with U251 CNS, 31.6%; in the test with PC-3 prostate, 23.4%; in the test on SK-MEL-5 melanoma it was 17.9%. Also, the growth in the test with UACC-62 melanoma was 23.7%; in the test on LOX IMVI melanoma it was 54.2%; in the test with SK-MEL-28 melanoma, 64.1%; in the test with SK-MEL-2 melanoma it was 42.6%; in the test on EKVX NSCLC it was 56.3%; in the test with SN12C renal it was 49.8%. Besides, the growth was 76% in the test on UO-31 renal; 59.7% in the test on TK-10 renal; 65.4% with ACHN renal; 4.36% (active) in the test with CAKI-1 renal; -1.01% (active) in the test with A498 renal; 26.8% in the test with CCRF-CEM leukemia. The growth in the test with MOLT-4 leukemia is 73.6%.

On to `COc1cc(Nc2ccnc(N3CCN(c4ccnc5cc(Cl)ccc45)CC3)n2)cc(OC)c1`, for which the growth with HCT-15 colon is 9.9% (active); with HT29 colon, -15.1% (active); with SNB-19 CNS it was 39.1%; with U251 CNS, 12.6%; with PC-3 prostate, 3.31% (active); with SK-MEL-5 melanoma it was -55.2% (active). The growth was -21.6% (active) in the test with UACC-62 melanoma; 3.24% (active) in the test on LOX IMVI melanoma; 11.9% in the test on SK-MEL-28 melanoma; -42.2% (active) in the test on SK-MEL-2 melanoma; 19% with SN12C renal; -1.54% (active) in the test with UO-31 renal. The growth is -4.71% (active) with TK-10 renal; 13.2% in the test with ACHN renal; 20.2% in the test on CAKI-1 renal; -1.87% (active) with A498 renal; 3.84% (active) with CCRF-CEM leukemia; -45.9% (active) with MOLT-4 leukemia.
